Numbering of substitutions follows the chain as printed.
Assays:
Assay in all cases: PBM; 200 nM protein, PBS
Conditions in all cases: dsDNA, one strand shown
[1] = target: SHOX (Homo sapiens, UniProt O15266 103-189)
[2] = target: T1, VENTX (Homo sapiens, UniProt O95231 78-163, R121Q)
T1 sequence: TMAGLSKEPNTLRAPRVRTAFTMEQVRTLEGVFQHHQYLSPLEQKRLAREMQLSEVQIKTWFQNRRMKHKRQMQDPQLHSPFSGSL

[3] = target: HOXB9 (Homo sapiens, UniProt P17482 171-250, T197M)
[4] = target: T2, VENTX (Homo sapiens, UniProt O95231 78-163)
T2 sequence: T1 sequence with Q44R

[5] = target: HOXA7 (Homo sapiens, UniProt P31268 116-202)
Chain of HOXA7 (Homo sapiens, UniProt P31268 116-202) (P31268 116-202): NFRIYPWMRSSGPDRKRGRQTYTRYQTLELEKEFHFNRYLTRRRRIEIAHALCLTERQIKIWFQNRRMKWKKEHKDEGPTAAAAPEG

[6] = target: T3, VENTX (Homo sapiens, UniProt O95231 78-163, Y115F)
T3 sequence: T1 sequence with Y38F, Q44R

[7] = target: HOXA2 (Homo sapiens, UniProt O43364 129-215, R185T)
Chain of HOXA2 (Homo sapiens, UniProt O43364 129-215, R185T) (O43364 129-215 R185T): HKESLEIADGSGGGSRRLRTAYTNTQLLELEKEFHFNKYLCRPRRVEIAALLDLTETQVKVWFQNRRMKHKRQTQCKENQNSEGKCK

[8] = target: HOXB9 (Homo sapiens, UniProt P17482 171-250)
Chain of HOXB9 (Homo sapiens, UniProt P17482 171-250) (P17482 171-250): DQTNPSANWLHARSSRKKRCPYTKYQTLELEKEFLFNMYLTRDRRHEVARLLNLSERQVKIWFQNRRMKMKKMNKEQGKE

[9] = target: ALX3 (Homo sapiens, UniProt O95076 139-225, N203Q)
Chain of ALX3 (Homo sapiens, UniProt O95076 139-225, N203Q) (O95076 139-225 N203Q): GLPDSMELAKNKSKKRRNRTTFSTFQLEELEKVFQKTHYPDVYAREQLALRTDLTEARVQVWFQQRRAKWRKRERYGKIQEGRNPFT

[10] = target: HOXD13 (Homo sapiens, UniProt P35453 263-343, T313R)
Chain of HOXD13 (Homo sapiens, UniProt P35453 263-343, T313R) (P35453 263-343 T313R): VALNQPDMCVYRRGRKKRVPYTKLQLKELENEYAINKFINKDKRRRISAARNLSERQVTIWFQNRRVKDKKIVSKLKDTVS

[11] = target: SHOX (Homo sapiens, UniProt O15266 103-189, R173C)
Chain of SHOX (Homo sapiens, UniProt O15266 103-189, R173C) (O15266 103-189 R173C): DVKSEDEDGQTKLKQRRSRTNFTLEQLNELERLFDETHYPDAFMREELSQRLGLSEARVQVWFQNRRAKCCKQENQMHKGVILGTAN

[12] = target: HOXA2 (Homo sapiens, UniProt O43364 129-215, R185K)
Chain of HOXA2 (Homo sapiens, UniProt O43364 129-215, R185K) (O43364 129-215 R185K): as the sequence (O43364 129-215 R185T) above, with T57K counted along it

[13] = target: HOXD13 (Homo sapiens, UniProt P35453 263-343)
Chain of HOXD13 (Homo sapiens, UniProt P35453 263-343) (P35453 263-343): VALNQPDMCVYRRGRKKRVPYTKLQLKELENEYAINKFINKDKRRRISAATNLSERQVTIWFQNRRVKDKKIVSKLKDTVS

[14] = target: ALX3 (Homo sapiens, UniProt O95076 139-225)
Chain of ALX3 (Homo sapiens, UniProt O95076 139-225) (O95076 139-225): as the sequence (O95076 139-225 N203Q) above, with Q65N counted along it

[15] = target: VAX1 (Homo sapiens, UniProt Q5SQQ9 86-172)
Chain of VAX1 (Homo sapiens, UniProt Q5SQQ9 86-172) (Q5SQQ9 86-172): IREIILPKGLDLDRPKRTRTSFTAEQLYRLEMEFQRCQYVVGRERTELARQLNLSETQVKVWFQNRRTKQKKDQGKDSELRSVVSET

[16] = target: ALX3 (Homo sapiens, UniProt O95076 139-225, L168Q)
Chain of ALX3 (Homo sapiens, UniProt O95076 139-225, L168Q) (O95076 139-225 L168Q): as the sequence (O95076 139-225 N203Q) above, with L30Q, Q65N counted along it

[17] = target: HOXD13 (Homo sapiens, UniProt P35453 263-343, T313A)
Chain of HOXD13 (Homo sapiens, UniProt P35453 263-343, T313A) (P35453 263-343 T313A): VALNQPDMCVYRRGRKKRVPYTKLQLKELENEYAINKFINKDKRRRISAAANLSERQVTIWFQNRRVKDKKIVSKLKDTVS

[18] = target: HOXB9 (Homo sapiens, UniProt P17482 171-250, R186Q)
Chain of HOXB9 (Homo sapiens, UniProt P17482 171-250, R186Q) (P17482 171-250 R186Q): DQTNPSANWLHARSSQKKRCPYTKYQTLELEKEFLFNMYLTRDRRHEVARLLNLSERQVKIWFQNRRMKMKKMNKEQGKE

[19] = target: ALX3 (Homo sapiens, UniProt O95076 139-225, L168V)
Chain of ALX3 (Homo sapiens, UniProt O95076 139-225, L168V) (O95076 139-225 L168V): as the sequence (O95076 139-225 N203Q) above, with L30V, Q65N counted along it

[20] = target: VAX1 (Homo sapiens, UniProt Q5SQQ9 86-172, T142I)
Chain of VAX1 (Homo sapiens, UniProt Q5SQQ9 86-172, T142I) (Q5SQQ9 86-172 T142I): as the sequence (Q5SQQ9 86-172) above, with T57I counted along it

[21] = target: HOXA2 (Homo sapiens, UniProt O43364 129-215, Y150S)
Chain of HOXA2 (Homo sapiens, UniProt O43364 129-215, Y150S) (O43364 129-215 Y150S): as the sequence (O43364 129-215 R185T) above, with Y22S, T57R counted along it

[22] = target: HOXA7 (Homo sapiens, UniProt P31268 116-202, W177C)
Chain of HOXA7 (Homo sapiens, UniProt P31268 116-202, W177C) (P31268 116-202 W177C): as the sequence (P31268 116-202) above, with W62C counted along it

[23] = target: ALX3 (Homo sapiens, UniProt O95076 139-225, N203S)
Chain of ALX3 (Homo sapiens, UniProt O95076 139-225, N203S) (O95076 139-225 N203S): as the sequence (O95076 139-225 N203Q) above, with Q65S counted along it

[24] = target: HOXA2 (Homo sapiens, UniProt O43364 129-215)
Chain of HOXA2 (Homo sapiens, UniProt O43364 129-215) (O43364 129-215): as the sequence (O43364 129-215 R185T) above, with T57R counted along it

[25] = target: VAX1 (Homo sapiens, UniProt Q5SQQ9 86-172, K157R)
Chain of VAX1 (Homo sapiens, UniProt Q5SQQ9 86-172, K157R) (Q5SQQ9 86-172 K157R): as the sequence (Q5SQQ9 86-172) above, with K72R counted along it

[26] = target: CRX (Homo sapiens, UniProt O43186 26-111)
Chain of CRX (Homo sapiens, UniProt O43186 26-111) (O43186 26-111): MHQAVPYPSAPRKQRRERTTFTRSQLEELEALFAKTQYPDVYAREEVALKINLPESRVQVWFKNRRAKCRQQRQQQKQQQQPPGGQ

[27] = target: CRX (Homo sapiens, UniProt O43186 26-111, E42D)
Chain of CRX (Homo sapiens, UniProt O43186 26-111, E42D) (O43186 26-111 E42D): as the sequence (O43186 26-111) above, with E17D counted along it

[28] = target: CRX (Homo sapiens, UniProt O43186 26-111, R41L)
Chain of CRX (Homo sapiens, UniProt O43186 26-111, R41L) (O43186 26-111 R41L): as the sequence (O43186 26-111) above, with R16L counted along it

[29] = target: T4, SIX6 (Homo sapiens, UniProt O95475 114-200, L167I)
T4 sequence: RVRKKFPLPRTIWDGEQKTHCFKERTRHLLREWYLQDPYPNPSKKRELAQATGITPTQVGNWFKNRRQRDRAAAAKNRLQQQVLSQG

[30] = target: T5, SIX6 (Homo sapiens, UniProt O95475 114-200, L143V)
T5 sequence: T4 sequence with L30V, I54L

[31] = target: T6, SIX6 (Homo sapiens, UniProt O95475 114-200, H141N)
T6 sequence: T4 sequence with H28N, I54L

[32] = target: T7, SIX6 (Homo sapiens, UniProt O95475 114-200, T165P)
T7 sequence: T4 sequence with T52P, I54L

[33] = target: T8, SIX6 (Homo sapiens, UniProt O95475 114-200, L167M)
T8 sequence: T4 sequence with I54M

[34] = target: T9, SIX6 (Homo sapiens, UniProt O95475 114-200, L143M)
T9 sequence: T4 sequence with L30M, I54L

[35] = target: T10, SIX6 (Homo sapiens, UniProt O95475 114-200, L143I)
T10 sequence: T4 sequence with L30I, I54L

[36] = target: T11, SIX6 (Homo sapiens, UniProt O95475 114-200, T165G)
T11 sequence: T4 sequence with T52G, I54L

[37] = target: T12, SIX6 (Homo sapiens, UniProt O95475 114-200, T139Q)
T12 sequence: T4 sequence with T26Q, I54L

[38] = target: T13, SIX6 (Homo sapiens, UniProt O95475 114-200, T165A)
T13 sequence: T4 sequence with T52A, I54L

[39] = target: T14, SIX6 (Homo sapiens, UniProt O95475 114-200, L167V)
T14 sequence: T4 sequence with I54V

[40] = target: T15, SIX6 (Homo sapiens, UniProt O95475 114-200)
T15 sequence: T4 sequence with I54L

[41] = target: T16, SIX6 (Homo sapiens, UniProt O95475 114-200, T165I)
T16 sequence: T4 sequence with T52I, I54L

[42] = target: T17, NKX2-4 (Homo sapiens, UniProt Q9H2Z4 175-261, P217L)
T17 sequence: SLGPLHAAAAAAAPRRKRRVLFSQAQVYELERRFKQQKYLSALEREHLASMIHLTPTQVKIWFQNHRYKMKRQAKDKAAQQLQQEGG

[43] = target: T18, NKX2-4 (Homo sapiens, UniProt Q9H2Z4 175-261, T231S)
T18 sequence: T17 sequence with L43P, T57S

[44] = target: T19, NKX2-4 (Homo sapiens, UniProt Q9H2Z4 175-261)
T19 sequence: T17 sequence with L43P

[45] = target: ALX1 (Homo sapiens, UniProt Q15699 118-204, L144V)
Chain of ALX1 (Homo sapiens, UniProt Q15699 118-204, L144V) (Q15699 118-204 L144V): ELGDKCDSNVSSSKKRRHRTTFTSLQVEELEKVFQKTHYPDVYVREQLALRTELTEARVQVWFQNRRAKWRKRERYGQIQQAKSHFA

[46] = target: ALX1 (Homo sapiens, UniProt Q15699 118-204, L144R)
Chain of ALX1 (Homo sapiens, UniProt Q15699 118-204, L144R) (Q15699 118-204 L144R): as the sequence (Q15699 118-204 L144V) above, with V27R counted along it

[47] = target: T20, NKX2-4 (Homo sapiens, UniProt Q9H2Z4 175-261, R246Q)
T20 sequence: T17 sequence with L43P, R72Q

[48] = target: ALX1 (Homo sapiens, UniProt Q15699 118-204)
Chain of ALX1 (Homo sapiens, UniProt Q15699 118-204) (Q15699 118-204): as the sequence (Q15699 118-204 L144V) above, with V27L counted along it

Chain of SHOX (Homo sapiens, UniProt O15266 103-189) (O15266 103-189): as the sequence (O15266 103-189 R173C) above, with C71R counted along it
Chain of HOXB9 (Homo sapiens, UniProt P17482 171-250, T197M) (P17482 171-250 T197M): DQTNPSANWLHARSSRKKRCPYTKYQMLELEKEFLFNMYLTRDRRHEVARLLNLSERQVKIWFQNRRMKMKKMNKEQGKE

For CCCACGGC, the binding signal [1] was 6.91 upbm affinity estimate (log intensity, higher = more binding, comparable within an allelic series), the binding signal [2] was 7.88 upbm affinity estimate (log intensity, higher = more binding, comparable within an allelic series) and the binding signal [3] was 8.38 upbm affinity estimate (log intensity, higher = more binding, comparable within an allelic series). For the same sequence, the binding signal [4] was 7.71 upbm affinity estimate (log intensity, higher = more binding, comparable within an allelic series), the binding signal [5] was 8.48 upbm affinity estimate (log intensity, higher = more binding, comparable within an allelic series) and the binding signal [6] was 7.87 upbm affinity estimate (log intensity, higher = more binding, comparable within an allelic series). For the same sequence, the binding signal [7] was 7.17 upbm affinity estimate (log intensity, higher = more binding, comparable within an allelic series), the binding signal [8] was 8.1 upbm affinity estimate (log intensity, higher = more binding, comparable within an allelic series) and the binding signal [9] was 7.69 upbm affinity estimate (log intensity, higher = more binding, comparable within an allelic series). For the same sequence, the binding signal [10] was 9.39 upbm affinity estimate (log intensity, higher = more binding, comparable within an allelic series), the binding signal [11] was 7.08 upbm affinity estimate (log intensity, higher = more binding, comparable within an allelic series) and the binding signal [12] was 10 upbm affinity estimate (log intensity, higher = more binding, comparable within an allelic series). The binding signal [13] was 9.4 upbm affinity estimate (log intensity, higher = more binding, comparable within an allelic series), the binding signal [14] was 7.64 upbm affinity estimate (log intensity, higher = more binding, comparable within an allelic series) and the binding signal [15] was 6.92 upbm affinity estimate (log intensity, higher = more binding, comparable within an allelic series). The binding signal [16] was 7.79 upbm affinity estimate (log intensity, higher = more binding, comparable within an allelic series), the binding signal [17] was 9.58 upbm affinity estimate (log intensity, higher = more binding, comparable within an allelic series) and the binding signal [18] was 8.18 upbm affinity estimate (log intensity, higher = more binding, comparable within an allelic series). The binding signal [19] was 7.77 upbm affinity estimate (log intensity, higher = more binding, comparable within an allelic series), the binding signal [20] was 6.93 upbm affinity estimate (log intensity, higher = more binding, comparable within an allelic series) and the binding signal [21] was 10.4 upbm affinity estimate (log intensity, higher = more binding, comparable within an allelic series). For the same sequence, the binding signal [22] was 8.45 upbm affinity estimate (log intensity, higher = more binding, comparable within an allelic series), the binding signal [23] was 7.71 upbm affinity estimate (log intensity, higher = more binding, comparable within an allelic series) and the binding signal [24] was 7.04 upbm affinity estimate (log intensity, higher = more binding, comparable within an allelic series). For the same sequence, the binding signal [25] was 6.78 upbm affinity estimate (log intensity, higher = more binding, comparable within an allelic series).

In the case of GCATTAAA, the binding signal [1] is reported as 8.99 upbm affinity estimate (log intensity, higher = more binding, comparable within an allelic series).

GGCGGGCA was tested, and the binding signal [1] was 7.13 upbm affinity estimate (log intensity, higher = more binding, comparable within an allelic series), the binding signal [26] was 8.31 upbm affinity estimate (log intensity, higher = more binding, comparable within an allelic series) and the binding signal [27] was 8.21 upbm affinity estimate (log intensity, higher = more binding, comparable within an allelic series). For the same sequence, the binding signal [10] was 9.46 upbm affinity estimate (log intensity, higher = more binding, comparable within an allelic series), the binding signal [11] was 7.15 upbm affinity estimate (log intensity, higher = more binding, comparable within an allelic series) and the binding signal [13] was 9.45 upbm affinity estimate (log intensity, higher = more binding, comparable within an allelic series). The binding signal [17] was 9.59 upbm affinity estimate (log intensity, higher = more binding, comparable within an allelic series) and the binding signal [28] was 8.39 upbm affinity estimate (log intensity, higher = more binding, comparable within an allelic series).

For CGACCGCC, the binding signal [1] was 7.14 upbm affinity estimate (log intensity, higher = more binding, comparable within an allelic series), the binding signal [29] was 8.99 upbm affinity estimate (log intensity, higher = more binding, comparable within an allelic series) and the binding signal [30] was 8.82 upbm affinity estimate (log intensity, higher = more binding, comparable within an allelic series). For the same sequence, the binding signal [31] was 8.95 upbm affinity estimate (log intensity, higher = more binding, comparable within an allelic series), the binding signal [32] was 8.87 upbm affinity estimate (log intensity, higher = more binding, comparable within an allelic series) and the binding signal [33] was 9.03 upbm affinity estimate (log intensity, higher = more binding, comparable within an allelic series). For the same sequence, the binding signal [34] was 8.84 upbm affinity estimate (log intensity, higher = more binding, comparable within an allelic series), the binding signal [35] was 8.91 upbm affinity estimate (log intensity, higher = more binding, comparable within an allelic series) and the binding signal [36] was 9.05 upbm affinity estimate (log intensity, higher = more binding, comparable within an allelic series). For the same sequence, the binding signal [37] was 8.92 upbm affinity estimate (log intensity, higher = more binding, comparable within an allelic series), the binding signal [38] was 8.95 upbm affinity estimate (log intensity, higher = more binding, comparable within an allelic series) and the binding signal [11] was 7.26 upbm affinity estimate (log intensity, higher = more binding, comparable within an allelic series). For the same sequence, the binding signal [39] was 8.84 upbm affinity estimate (log intensity, higher = more binding, comparable within an allelic series), the binding signal [40] was 8.95 upbm affinity estimate (log intensity, higher = more binding, comparable within an allelic series) and the binding signal [41] was 9.02 upbm affinity estimate (log intensity, higher = more binding, comparable within an allelic series).

With GCCGTAGC the binding signal [1] was 6.96 upbm affinity estimate (log intensity, higher = more binding, comparable within an allelic series), the binding signal [42] was 9.17 upbm affinity estimate (log intensity, higher = more binding, comparable within an allelic series) and the binding signal [2] was 7.91 upbm affinity estimate (log intensity, higher = more binding, comparable within an allelic series). For the same sequence, the binding signal [4] was 7.82 upbm affinity estimate (log intensity, higher = more binding, comparable within an allelic series), the binding signal [43] was 9.15 upbm affinity estimate (log intensity, higher = more binding, comparable within an allelic series) and the binding signal [6] was 7.86 upbm affinity estimate (log intensity, higher = more binding, comparable within an allelic series). The binding signal [44] was 9.34 upbm affinity estimate (log intensity, higher = more binding, comparable within an allelic series), the binding signal [45] was 6.19 upbm affinity estimate (log intensity, higher = more binding, comparable within an allelic series) and the binding signal [9] was 7.67 upbm affinity estimate (log intensity, higher = more binding, comparable within an allelic series). For the same sequence, the binding signal [11] was 7.22 upbm affinity estimate (log intensity, higher = more binding, comparable within an allelic series), the binding signal [46] was 6.26 upbm affinity estimate (log intensity, higher = more binding, comparable within an allelic series) and the binding signal [14] was 7.55 upbm affinity estimate (log intensity, higher = more binding, comparable within an allelic series). For the same sequence, the binding signal [47] was 9.33 upbm affinity estimate (log intensity, higher = more binding, comparable within an allelic series), the binding signal [16] was 7.74 upbm affinity estimate (log intensity, higher = more binding, comparable within an allelic series) and the binding signal [19] was 7.76 upbm affinity estimate (log intensity, higher = more binding, comparable within an allelic series). For the same sequence, the binding signal [48] was 6.18 upbm affinity estimate (log intensity, higher = more binding, comparable within an allelic series) and the binding signal [23] was 7.68 upbm affinity estimate (log intensity, higher = more binding, comparable within an allelic series).

In the case of GTGCTTAA, the binding signal [1] is reported as 9.04 upbm affinity estimate (log intensity, higher = more binding, comparable within an allelic series).

For AATATCGA, the binding signal [1] was 8.49 upbm affinity estimate (log intensity, higher = more binding, comparable within an allelic series).
